TMEM16A inh – TMEM16A chloride channel inhibitors, primary screen, cell-based, HTS. 310,000 compounds, 1.2% hits. HEK293 TMEM16A/YFP iodide influx fluorescence, ionomycin. normalized B-score (activity score, 25-100; higher = stronger inhibition) at 10 µM. Anoctamin-1 (Mus musculus), Q8BHY3;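 active means ratio plate-corrected score three or more library SD toward inhibition, starting fluorescence score within five deviations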;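 further: score derived from kinetic fluorescence span divided by baseline fluorescence per well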
IDE act – human IDE activators in live cells, primary screen, fluorescence polarization, HEK cells, FAbeta-B substrate. Insulin-degrading enzyme (Homo sapiens), P14735. activation, % at 5.96 µM. FAbeta-B cleavage; 0% vehicle, 100% cell-free pure enzyme wells. 340,000 compounds, 0.073% hits;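 active means activation above the mean of all tested compounds plus 3 SD, set per screening campaign, cut at about 17% in these data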
Target sequence (P14735 whole entry, looked up): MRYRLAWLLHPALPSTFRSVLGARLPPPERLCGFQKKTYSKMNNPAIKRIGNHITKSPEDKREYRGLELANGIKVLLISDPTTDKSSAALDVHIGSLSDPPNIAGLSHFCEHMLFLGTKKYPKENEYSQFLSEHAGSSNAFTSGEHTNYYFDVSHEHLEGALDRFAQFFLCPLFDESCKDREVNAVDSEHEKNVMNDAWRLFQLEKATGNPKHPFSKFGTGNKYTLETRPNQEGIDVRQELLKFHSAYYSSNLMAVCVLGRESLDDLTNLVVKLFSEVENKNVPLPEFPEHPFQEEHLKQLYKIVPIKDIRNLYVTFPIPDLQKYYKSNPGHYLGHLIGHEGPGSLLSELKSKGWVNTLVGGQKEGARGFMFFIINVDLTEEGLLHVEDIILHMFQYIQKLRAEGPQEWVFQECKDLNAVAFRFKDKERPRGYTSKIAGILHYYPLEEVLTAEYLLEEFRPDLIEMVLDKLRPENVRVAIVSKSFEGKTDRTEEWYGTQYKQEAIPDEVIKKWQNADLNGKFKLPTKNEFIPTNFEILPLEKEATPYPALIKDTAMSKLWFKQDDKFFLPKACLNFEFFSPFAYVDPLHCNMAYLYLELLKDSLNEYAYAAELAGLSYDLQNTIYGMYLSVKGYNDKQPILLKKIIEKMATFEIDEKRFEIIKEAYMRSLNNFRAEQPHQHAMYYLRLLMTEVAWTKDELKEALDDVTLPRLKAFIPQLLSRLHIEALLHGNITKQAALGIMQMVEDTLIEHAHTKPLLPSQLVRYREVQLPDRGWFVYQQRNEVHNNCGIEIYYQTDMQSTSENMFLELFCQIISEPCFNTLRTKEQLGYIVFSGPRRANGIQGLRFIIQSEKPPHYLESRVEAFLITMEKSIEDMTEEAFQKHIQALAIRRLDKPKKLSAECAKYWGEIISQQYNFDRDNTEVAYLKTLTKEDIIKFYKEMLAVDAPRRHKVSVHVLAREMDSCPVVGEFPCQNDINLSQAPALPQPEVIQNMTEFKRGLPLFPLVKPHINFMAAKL
TMEM16A act – TMEM16A chloride channel activators or potentiators, primary screen, cell-based, HTS; HEK293 TMEM16A/YFP-H148Q/I152L, iodide quench fluorescence; hits give low values; AID 623877, 2012; B-score at 10 µM; Anoctamin-1 (Mus musculus), Q8BHY3; 340,000 compounds, 0.3% hits;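 active means fluorescence-ratio B-score plate-corrected deviation score at least 3 library SD below zero, with starting fluorescence score within 5 deviations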;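 further: channel opened by trigger with iodide after compound preincubation; score built on the fluorescence ratio of max minus min over baseline; more negative score means more quench and so TMEM16A activation or potentiation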
CHT allo act – CHT positive allosteric modulators, primary screen, cell-based, membrane potential dye, choline EC20; High affinity choline transporter 1 (Homo sapiens), Q9GZV3; CHT-expressing cells; hits give high values; LV-AA mutant CHT in HEK293 cells; B-score at 10 µM; 310,000 compounds, 0.49% hits;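 active means initial fluorescence not abnormally high and integrated response B-score, plate-corrected, over 3 SD above library mean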
IDE cell inh – human IDE inhibitors in live cells, primary screen, fluorescence polarization, HEK cells, FAbetaB substrate | Insulin-degrading enzyme (Homo sapiens), P14735 | 320,000 compounds, 0.41% hits | inhibition, % at 5.59 µM | FAbetaB cleavage;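 active means percent inhibition above the average of all tested compounds plus 3 SD, set per screening campaign, cut at about 16% in these data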;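 further: IDE supplied by intact live HEK cells; FP after avidin binding of uncleaved biotin substrate so inhibition keeps polarization high; 0% = DMSO wells and 100% = 60 µM reference IDE inhibitor Ii1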
CHT block – inhibitors of human choline transporter CHT; High affinity choline transporter 1 (Homo sapiens), Q9GZV3; CHT-expressing cells, membrane potential dye, choline response; hits give low values; B-score at 10 µM; 310,000 compounds, 0.86% hits; AID 488975, 2010;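 active means B-score over 3 SD under the library average, and starting fluorescence ratio not unusually high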;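 further: choline stimulus applied at its EC90 after an EC20 pre-addition; B-score computed on integrated fluorescence ratio after choline addition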
TMEM16A reconf – TMEM16A chloride channel inhibitors, confirmation, cell-based, re-confirmation; shares compounds with TMEM16A inh; HEK293 TMEM16A/YFP-H148Q, iodide quench fluorescence; ionomycin added to raise cell calcium; inhibition, % at 10 µM; 2,300 compounds, 39% hits; AID 652189, 2013;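 active means mean duplicate percent inhibition, scaled so buffer wells are 0 and the reference blocker 100, over three buffer SD above buffer mean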
TMEM16A Ca cntr – calcium mobilization in TMEM16A/YFP HEK293 cells, confirmation, counter-screen for TMEM16A inhibitor project; Fluo4 calcium mobilization; shares compounds with TMEM16A inh; calcium response (% of ionomycin), % at 10 µM; 2,300 compounds, 2% hits;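 active means duplicate-averaged calcium signal over 20% of the ionomycin maximum, relative to buffer baseline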;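 further: each well's signal is peak minus trough fluorescence divided by its pre-addition baseline; 0% = buffer wells and 100% = ionomycin wells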
Parental YFP cnt – iodide YFP quench changes in parental YFP-HEK293, counter-screen for TMEM16A inhibitor project, cell-based; shares compounds with TMEM16A inh; ionomycin; YFP ratio F(max-min)/F0 at 10 µM; 2,300 tested, under 10 active; AID 652233, 2013;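 active means yellow fluorescent protein signal ratio exceeding the buffer control mean by over 5 SD of those controls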;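 further: ratio is mean of duplicate wells from kinetic YFP trace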
ClC-1 inh – ClC-1 chloride channel inhibition, selectivity assay for TMEM16A inhibitor project, cell-based, voltage-dependent ClC-1 | shares compounds with TMEM16A inh | CHO ClC-1-YFP, iodide influx fluorescence quench; iodide control reads 0, buffer control 100 | ratio percent, % at 10 µM | 2,300 tested, under 10 active | AID 652236, 2013;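 active means duplicate-mean ratio percent above the mean of iodide-only control wells, which defines zero, plus 5 of their SD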;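 further: higher percent means stronger block of ClC-1 iodide influx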
* marks the source's active call; other numbers are inactive results; i = inactive; . = no result shown. In the library only some 2.7% were active in any assay of this set; here they are far more common.

SMILES	TMEM16A inh	IDE act	TMEM16A act	CHT allo act	IDE cell inh	CHT block	TMEM16A reconf	TMEM16A Ca cntr	Parental YFP cnt	ClC-1 inh
Cc1cc(C(=O)COC(=O)c2ccc(O)cc2O)c(C)n1C(C)C	.	7	i	.	2	.	.	.	.	.
COc1ccc(CN(C)CC(=O)N(C)CC(=O)Nc2ccccc2Br)cc1F	.	2	i	.	1	.	.	.	.	.
O=C(NCCC1CCCCN1S(=O)(=O)c1ccccc1)C(=O)NCc1ccccc1 (centres undefined)	i	1	i	i	-1	i	.	.	.	.
C/C=C1\COC(C(=O)NCc2cccc(OC)c2OC)(C(F)(F)F)C=C1C=C1CCCCC1 (centres undefined)	25*	5	i	i	5	i	i	i	-1	-14
COC(=O)c1ccccc1NC(=O)C1CCN(c2ncnc3c2nc2n3CCCCC2)CC1	100*	2	i	i	1	i	i	i	-1.1	-8
O=C(NCc1ccco1)C1CCN(C(=O)c2ccc(Cl)cc2)CC1	.	4	i	.	-1	.	.	.	.	.
Cc1c(Cl)cccc1NC(=O)Cn1c(CCC(=O)O)ccc1-c1ccccc1	i	3	i	i	1	i	.	.	.	.
O=C1C(=O)N(CCCn2ccnc2)C(c2ccc([N+](=O)[O-])cc2)/C1=C(\O)c1ccc2c(c1)OCCO2 (centres undefined)	.	6	i	.	-1	.	.	.	.	.
CC(C)(C)c1ccc(OCC(=O)Nc2ccc(C(=O)Nc3ccccc3C(=O)O)cc2)cc1	25*	0	i	i	8	i	56%*	42%*	-1.2	-11
CCOc1ccc(N2C(=O)CC(NCC#N)C2=O)cc1 (centres undefined)	25*	0	i	i	1	i	i	i	-1.1	-5
CC(=O)/C(C#N)=C1\NC(=O)C(Cc2cc(Cl)ccc2Cl)S1 (centres undefined)	100*	-4	i	i	5	i	46%*	i	-1.1	-12
O=C(Cc1ccccc1)Nc1ccc(SC(F)F)cc1	i	-1	i	i	-1	i	.	.	.	.
COc1ccccc1N1CCN(C(=O)COc2ccc(C)cc2Br)CC1	100*	0	i	i	-5	i	i	22%*	-1	2
Cc1cc(C)c(S(=O)(=O)NCc2ccncc2)c(C)c1	100*	-2	i	i	2	i	30%*	i	-0.86	-16
C/C(=N\OC(=O)NC(C)C)c1sc(-c2ccccc2)nc1C	i	4	i	i	7	i	.	.	.	.
Cc1ccc(S(=O)(=O)c2c(C)nn(C(C)(C)C)c2OC(=O)C(C)(C)C)cc1	100*	2	i	i	-2	i	i	i	-0.99	-18
CO/N=C/C(C#N)c1ncc(C(F)(F)F)cc1Cl (centres undefined)	25*	7	i	i	1	i	16%*	i	-0.84	-8
O=C(NCCCN1CCCC1=O)c1ccc(NS(=O)(=O)c2cccc([N+](=O)[O-])c2)cc1	i	8	i	i	-7	i	.	.	.	.
CCOC(=O)c1ccc(-n2[nH]c(-c3ccccc3)cc2=O)cc1	100*	0	i	i	-3	i	i	i	-0.89	-4
CCCCCCCCn1c2c(c(=N)c3ccccc31)CCC2	.	.	i	.	.	.	.	.	.	.
CCOC(=O)c1ccc(NC(=O)CSc2ccc(-c3cccnc3)nn2)cc1	25*	-2	i	i	-2	i	i	i	-1.1	-5
Cc1cc(C)c(S(=O)(=O)N2CCN(C(=O)c3ccccc3OCc3c(C)noc3C)CC2)c(C)c1	.	8	i	.	.	.	.	.	.	.
O=S(=O)(c1ccc2ccccc2c1)N1CCC(c2nc(-c3ccncc3)no2)CC1	100*	-3	i	i	3	i	17%*	i	-0.93	-6
CCCCOC(=O)C1Cc2ccccc2C(=O)O1 (centres undefined)	100*	-1	i	i	-1	i	i	i	-0.91	7
COc1ccc(-c2csc3nc(-c4cccnc4)nc(Cl)c23)cc1OC	25*	6	i	i	-2	i	i	i	-1.2	-19
SMILES	TMEM16A inh	IDE act	TMEM16A act	CHT allo act	IDE cell inh	CHT block	TMEM16A reconf	TMEM16A Ca cntr	Parental YFP cnt	ClC-1 inh
NC(=O)NC(=O)COC(=O)CCCc1c[nH]c2ccccc12	100*	-2	i	i	-1	i	i	i	-1	-14
O=C1CC(C(=O)Nc2ccccc2)N=C(N2CCCCC2)N1 (centres undefined)	i	5	i	i	4	i	i	i	-1.1	-5
CC1CCCC(C)N1C(=O)COC(=O)CCC1CCCC1 (centres undefined)	i	4	i	i	-6	i	.	.	.	.
O=C(Nc1ccccc1)C1CC2CCC1C2 (centres undefined)	i	8	i	i	0	i	.	.	.	.
Cc1ccc(C2=NS(=O)(=O)N(C)C(C(=O)Nc3ccc4c(c3)OCO4)=C2)cc1	25*	1	i	i	3	i	i	i	-0.98	-26
CCN(C1CCCCC1)S(=O)(=O)c1ccc(OC)c(C)c1	100*	5	i	i	2	i	i	i	-1.2	-4

Source: PubChem
